Laboratory results from PubChem BioAssay AID435030 (The Scripps Research Institute Molecular Screening Center, 2010).
Where “and” joins values, the source holds several entries; their conditions need not be identical. Equal values may be shown once. The campaign covered roughly 330,000 compounds. About 940 (0.28%) were called active. Cut-off read from the data, not from the text of the source: active = inhibition above about 12%; inactive = the rest. Shown is part of a subset that was picked to be rich in actives. A structure can be active in one record and inactive in another.

Experiment: growth inhibition of E. coli expressing H. pylori AddAB, primary screen, AddAB inhibitor project, absorbance (AID 435030);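 note: 0% = vehicle wells of infected cells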
Settings: at 11.9 µM, stronger effect = higher value

SMILES | inhibition
Cc1cc(OC(C)C(=O)Nc2ccc(S(=O)(=O)Nc3onc(C)c3C)cc2)cc(C)c1Cl (configuration not stated) | -1.11% (inactive)
CCOC(=O)c1ccc(NC(=O)Cc2cccs2)cc1 | 3.49% (inactive)
COc1ccc(OC)c(NC(=O)C2CCCN2S(=O)(=O)c2cccc3nsnc23)c1 (configuration not stated) | 2.19% (inactive)
O=C(Cc1ncc(C(F)(F)F)cc1Cl)Nc1cccc(Br)c1 | 0.17% (inactive)
C=CCNC(=O)c1cc(-c2ccccc2O)on1 | 96.1% (active)
NS(=O)(=O)c1cccc(NC(=O)COC(=O)c2cc([N+](=O)[O-])ccc2N2CCCC2)c1 | 0.9% (inactive)
O=C(NCC#CCSc1nnc(-c2cccc3ccccc23)o1)c1cccs1 | 12.4% (active)
Cc1nc2ccccc2nc(=O)c1NNc1ccc([N+](=O)[O-])cc1 | 0.52% (inactive)
CCn1c(=S)sc2c(=O)n(CC(=O)Nc3ccc(OC)cc3)c(C)nc21 | 0.15% (inactive)
CO/N=C(\C(=O)N[C@@H]1C(=O)N2C(C(=O)O)=C(COC(C)=O)CS[C@H]12)c1csc(N)n1 (stereo in doubt) | 98.8% (active) and 99.7% (active) and -0.42% (inactive)
CC(C)(C)CC(=O)Nc1nnc(SCC(=O)NCc2cccs2)s1 | 1.97% (inactive)
O=C(CCNS(=O)(=O)c1ccccc1)NCCSc1ccc(Br)cc1 | -1.46% (inactive)
COc1c(N2CCN(C(=S)Nc3ccccc3F)C(C)C2)c(F)cc2c(=O)c(C(=O)O)cn(C3CC3)c12 (configuration not stated) | 99.7% (active)
Cc1ccc(OCC(=O)c2cc(C)n(Cc3ccco3)c2C)c([N+](=O)[O-])n1 | 3.36% (inactive)
CC1=C(C(=O)OCc2ccccc2)C(c2ccco2)n2ncnc2N1 (configuration not stated) | 14.7% (active)
Cc1ccc(SCc2c(C(=O)N/N=C/c3cccnc3)nnn2-c2nonc2N)cc1 | 3.86% (inactive)
O=C(Nc1ccc(Br)cn1)c1ccc([N+](=O)[O-])cc1Cl | -0.17% (inactive)
O=C(c1n[nH]c2c1CCC2)N1CCCC(Nc2cccc(F)c2)C1 (configuration not stated) | 2.86% (inactive)
CC1=C(C(=O)OC2CCCCC2)C(c2cccnc2)n2ncnc2N1 (configuration not stated) | 0% (inactive)
COc1ccc(N2CCN(S(=O)(=O)CCNC(=O)C34CC5CC(CC(C5)C3)C4)CC2)cc1 | 3.21% (inactive)
Cc1noc(NS(=O)(=O)c2ccc(NC(=O)C34CCC(CC3)C4)cc2)c1C | 1.62% (inactive)

SMILES | inhibition
O=C(c1[nH]ncc1-c1ccc(Cl)cc1)C1CO1 (configuration not stated) | 12.5% (active)
CC(=O)NN1C(=O)c2ccccc2NC1c1ccccc1 (configuration not stated) | 0.33% (inactive)
Oc1c(Br)cccc1/C=N/Nc1c(F)c(F)c(F)c(F)c1F | 5.1% (inactive)
O=C(C1=C(O)C(=O)N(CCOCCO)C1c1ccccn1)c1cccs1 (configuration not stated) | -0.51% (inactive)
CCOC(=O)c1sc(/N=C/C2=C(O)CC(C)(C)CC2=O)c(C(=O)OCC)c1C | -0.77% (inactive)
CCCCCCn1cc(C(=O)O)c(=O)c2cc(F)c(N3CCCCC3)cc21 | -1.14% (inactive)
CC(C)C[C@H]1CN=C(Nc2ccccc2)N1CC1CCCCC1 | 2.92% (inactive)
COc1ccc(CCNC(=O)/C(C#N)=C2\N=C(NC(=O)c3cccs3)c3ccccc32)cc1 | 3.86% (inactive)
N#Cc1ccc(OCCN2C(=O)NC3(CCSC3)C2=O)cc1 (configuration not stated) | -2.01% (inactive)
C=C1CCN([C@H](C(=O)NCc2cc(OC)c(OC)c(OC)c2)C(C)C)S(=O)(=O)c2ccccc21 | 0.6% (inactive)
CN1CCN(c2cc3c(cc2F)c(=O)c(C(=O)O)cn3CCF)CC1 | 98.6% (active)
Cc1ccc(Cl)cc1NC(=S)N(CCN(C)C)Cc1cccs1 | 4.63% (inactive)
Cc1noc(C)c1C(=O)OC(C)C(=O)Nc1ccc2c(c1)OCO2 (configuration not stated) | 1.01% (inactive)
O=C(N=C1SC2CS(=O)(=O)CC2N1c1cc(Cl)ccc1Cl)C1CC1 (configuration not stated) | 1.12% (inactive)
COc1ccc2cc(CCl)c(Cl)nc2c1 | -0.08% (inactive)
COc1ccc(CCN=C2SCC(=O)N2Cc2ccccc2)cc1OC | 1.52% (inactive)
CN(C)[C@@H]1C(=O)C(C(N)=O)=C(O)[C@@]2(O)C(=O)C3=C(O)c4c(O)ccc(Cl)c4[C@@H](O)[C@H]3C[C@@H]12 | 100% (active)
CCOC(=O)C1=NOC(Cn2cc(C(C)=O)c(=O)[nH]c2=O)C1 (configuration not stated) | 3.64% (inactive)
CCCCOc1ccc(Cl)cc1CSc1nncn1N | 0.43% (inactive)
Cc1ccc(COc2ccc(C(=O)NN)cc2)cc1 | 3% (inactive)
Cc1nnc(NC(=O)Cn2c(=O)sc3ccccc32)s1 | 3.04% (inactive)

SMILES | inhibition
CCn1cc(CN2CCN(CC(C)(C)C)C(CCO)C2)c2ccccc21 (configuration not stated) | -1.04% (inactive)
CC1(C)c2[nH]c3ccccc3c2C[C@H]2C(=O)N(N)CC(=O)N21 | -0.5% (inactive)
O=C(CSc1ccc(-c2ccccn2)nn1)Nc1ccccc1 | 12.4% (active)
CCOc1cccc(/C=N/NC(=S)NCCN2CCOCC2)c1O | -0.42% (inactive)
O=C(CSc1ccc(-c2ccc(-n3cccn3)cc2)nn1)Nc1ccc([N+](=O)[O-])cc1 | 2.04% (inactive)
COc1ccc(CNC(=O)CN(Cc2ccc(Cl)cc2)S(C)(=O)=O)cc1 | 3.57% (inactive)
CNC(C)C#Cc1ccc2sc3cc(OC)c(OC)cc3c(=O)c2c1 (configuration not stated) | 3.07% (inactive)
Cc1ccc(NC(=O)CN(C)C(=O)COC(=O)C(C)(C)Oc2ccc(Cl)cc2)cc1 | 1.52% (inactive)
Nc1nonc1-n1nnc(C(=O)N/N=C/c2c[nH]c3ccccc23)c1-c1ccccc1 | 0.34% (inactive)
CCOc1ccc(C(C)=O)cc1COC(=O)CN1C(=O)NC2(CCCC2)C1=O | 0.34% (inactive)
S=c1[nH]nc(-c2ccc(Cl)cc2)n1CC1CCCO1 (configuration not stated) | 0.6% (inactive)
Cc1ncoc1C(=O)NCCC(c1ccccc1)c1ccccc1 | 0.08% (inactive)
O=c1oc2c(Cl)cc(Cl)cc2cc1-c1nnc(Nc2ccccc2F)s1 | -1.06% (inactive)
CCn1c(=O)c([N+](=O)[O-])c(NCc2ccc3c(c2)OCO3)c2ccccc21 | -0.08% (inactive)
COC(=O)N/N=C/c1cn(CCCOc2ccc(C)cc2)c2ccccc12 | 3.22% (inactive)
O=[N+]([O-])c1ccc(N=Cc2c(O)ccc3ccccc23)cc1 | 39.5% (active)
CCn1c(/C=C/c2ccc([N+](=O)[O-])o2)nc2ccccc2c1=O | 17.8% (active)
CC1CCCN(C(=O)c2ccc3c(c2)C(=O)N(CCC2=CCCCC2)C3=O)C1 (configuration not stated) | 22.9% (active)
COC(=O)C1=C(C)N(C)C(=O)NC1c1ccc([N+](=O)[O-])o1 (configuration not stated) | 3.34% (inactive)
NC(=O)COC(=O)c1sc2cc(F)ccc2c1Cl | 1.69% (inactive)
